Records with an inconclusive call do not appear. Values without a mark were called inactive. Active and inactive are the calls of the source. Calls come from the whole dose curve; as a rule, active = well fitted curve in the direction sought with a large enough effect; inconclusive = small, poorly fitted or top-dose-only effect, or another doubt; inactive = no such curve, though single readings can be large; an effect the other way counts as inactive or inconclusive.
Biological target: Metallo-beta-lactamase type 2 (Klebsiella pneumoniae) (UniProt C7C422)
Sequence (C7C422 whole entry, looked up): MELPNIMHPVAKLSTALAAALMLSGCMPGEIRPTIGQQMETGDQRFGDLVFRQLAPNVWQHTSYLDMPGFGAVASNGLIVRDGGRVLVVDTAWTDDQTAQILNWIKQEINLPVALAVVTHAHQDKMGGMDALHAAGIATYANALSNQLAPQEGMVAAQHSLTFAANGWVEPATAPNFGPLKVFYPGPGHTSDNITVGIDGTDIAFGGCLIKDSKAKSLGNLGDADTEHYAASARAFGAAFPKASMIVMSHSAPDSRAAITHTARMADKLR
Assay: qHTS to identify inhibitors of the New Delhi Metallo-beta-lactamase (NDM): assay validation screen against the NCATS LOPAC Collection (AID 1794843);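 note: nitrocefin turnover by NDM-1 measured as 485 nm absorbance at plateau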
Conditions: NDM-1 enzyme, nitrocefin hydrolysis, absorbance 485 nm; series mostly up to 38.4 µM; activity change, negative = inhibition: at the top concentration
How it was run: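 Enzyme 2 nM final, 50 mM HEPES pH 7.0, 1 uM ZnSO4, 0.01% Tween20; cpds in DMSO, preincub w/ enzyme; + nitrocefin (50 uM stock); A485 at plateau; no-enzyme column as blank.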
% is set by controls: 0 for no effect and ±100 for the full control effect.

Compound | activity change, negative = inhibition
CS(=O)(=O)c1ccc(-n2nc(C(F)(F)F)cc2-c2ccc(F)cc2)cc1 | -7.68%
O=[N+]([O-])c1ccc(CNc2nc(NCc3cccc(C(F)(F)F)c3)nc3nc[nH]c23)cc1 | -2.56%
CCNc1nc2c(ncn2[C@H]2C[C@H](O)[C@@H](CO)O2)c(=O)[nH]1 | -4.69%
O=C(Nc1ccc2c(c1)CCN(Cc1ncn[nH]1)C2)c1ccccc1-c1ccc(C(F)(F)F)cc1 | -0.94%
O=C(O)CCCC[C@@H]1CCSS1 | -4.38%
COC(=O)C1=C(C)NC(C)=C(C(=O)OC)C1c1cccc(NC(=O)NCCCN2CCC(c3cccc(OC)c3)CC2)c1 | -0.878%
C=CC(C)=C[C@@]1(C)SC(=O)C(C)=C1O | -0.609%
CCNC(=O)[C@H]1O[C@@H](n2cnc3c(N)nc(NCCc4ccc(CCC(=O)O)cc4)nc32)[C@H](O)C1O (some centres undefined) | -4.85%
O=C(Nc1ccc2[nH]ncc2c1)C1CCC1 | -1.42%
O=C1C(SCCO)=C(SCCO)C(=O)c2ccccc21 | -11.6%
O=C1NC(=O)/C(=C/c2ccc(-c3ccc(F)cc3O)o2)S1 | -1.09%
COc1ccc(/C=C/C(=O)Nc2ccccc2C(=O)O)cc1OC | -3.37%
Nc1ccn([C@H]2O[C@H](CO)[C@@H](O)C2(F)F)c(=O)n1 | -6.2%
CCN(CC)CCCCNc1ncc2cc(-c3c(Cl)cccc3Cl)c(NC(=O)NC(C)(C)C)nc2n1 | -7.4%
CCCCN(CC)c1nc(C)nc2c1c(C)cn2-c1c(C)cc(C)cc1C | 25.6%
CCC(CO)Nc1nc(NCc2ccccc2)c2ncn(C(C)C)c2n1 (centres undefined) | 2.92%
CN(CCCOc1ccc(Cc2ccccc2)cc1)CCC(=O)O | -1.73%

Biological target: Glutathione peroxidase 1 (Homo sapiens) (UniProt P07203)
Sequence (P07203 whole entry, looked up): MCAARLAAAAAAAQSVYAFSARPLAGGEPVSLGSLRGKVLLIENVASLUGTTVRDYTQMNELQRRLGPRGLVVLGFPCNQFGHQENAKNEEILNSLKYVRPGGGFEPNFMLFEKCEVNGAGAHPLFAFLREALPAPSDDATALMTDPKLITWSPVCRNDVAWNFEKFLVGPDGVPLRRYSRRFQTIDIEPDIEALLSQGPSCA
Assay: Primary qHTS Assay for Inhibitors of Recombinant Selenoprotein Glutathione Peroxidase 1 (GPX1) (AID 1845191); note: nearly all actives have a fitted effect of over 65% in size; note: potency is the fitted concentration of half-maximal effect
Conditions: recombinant GPX1, GR-coupled NADPH fluorescence, 15 min; series mostly up to 48.8 µM; activity, negative = inhibition: at the top concentration
How it was run: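 10 nM GPX1 + cpd, 30 min RT; start w/ 1 mM GSH, 0.5 mM cumene hydroperoxide, 0.5 mM NADPH, 100 nM GR, 0.01% BSA; buffer 50 mM Tris-HCl pH 7.5, 2 mM EDTA, 150 mM NaCl; Fl 340/450, 0 & 15 min.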

Compound | Potency | activity, negative = inhibition | outcome
CS(=O)(=O)c1ccc(-n2nc(C(F)(F)F)cc2-c2ccc(F)cc2)cc1 | inactive | – | –
O=C(O)CNC(=O)C(CS)Cc1ccccc1 (centres undefined) | – | -19.9% | –
CN(C)c1nc2c(Br)c(Br)c(Br)c(Br)c2[nH]1 | – | – | inactive
O=[N+]([O-])c1ccc(CNc2nc(NCc3cccc(C(F)(F)F)c3)nc3nc[nH]c23)cc1 | inactive | – | –
Cc1ccc(C(=O)c2ccc(CC(=O)O)n2C)cc1 | – | -17% | –
O=C(O)CC[C@@H](C(=O)O)N1C(=O)c2ccccc2C1=O | – | – | inactive
CCCCCCCCCCCCCCCCCC(=O)OC(CC(=O)O)C[N+](C)(C)C (centres undefined) | – | – | inactive
CCNc1nc2c(ncn2[C@H]2C[C@H](O)[C@@H](CO)O2)c(=O)[nH]1 | inactive | – | –
CCCCCCCCCCCC(=O)[O][Sn]([CH2]CCC)([CH2]CCC)[O]C(=O)CCCCCCCCCCC | – | 1.2% | –
O=C1NCc2c1c1c3ccccc3[nH]c1c1[nH]c3ccccc3c21 | – | 3.93% | –
O=C(Nc1ccc2c(c1)CCN(Cc1ncn[nH]1)C2)c1ccccc1-c1ccc(C(F)(F)F)cc1 | inactive | – | –
COC(=O)C1=C(C)NC(C)=C(C(=O)OC)C1c1cccc(NC(=O)NCCCN2CCC(c3cccc(OC)c3)CC2)c1 | inactive | – | –
CSc1ccccc1N1CCN(CCCCCC(=O)NC2CCCc3ccccc32)CC1 (centres undefined) | – | – | inactive
CCCC(=O)OC[C@@H](OC(=O)CCC)[C@@H](OC(=O)CCC)[C@H](Cn1c2nc(=O)[nH]c(=O)c-2nc2cc(C)c(C)cc21)OC(=O)CCC | – | -17% | –
Oc1cc2c(cc1O)CN(C(=S)NCCc1ccc(Cl)cc1)CCC2 | – | -4.03% | –
COc1cc(/C=C/C(=O)CC(=O)/C=C/c2ccc(O)c(OC)c2)ccc1O | – | -13% | –

Compound | Potency | activity, negative = inhibition | outcome
COc1ccc(Br)cc1S(=O)(=O)NC(=O)/C=C/c1ccccc1Cc1ccc2ccccc2c1 | – | -4.57% | –
CCNC(=O)[C@H]1O[C@@H](n2cnc3c(N)nc(NCCc4ccc(CCC(=O)O)cc4)nc32)[C@H](O)C1O (some centres undefined) | – | – | inactive
O=C(Nc1ccc2[nH]ncc2c1)C1CCC1 | inactive | – | –
COc1ccc(/C=C/C(=O)Nc2ccccc2C(=O)O)cc1OC | inactive | – | –
CC1(C)S[C@@H]2[C@H](NC(=O)[C@H](N)c3ccccc3)C(=O)N2[C@H]1C(=O)O | – | -12.7% | –
CCN(CC)CCCCNc1ncc2cc(-c3c(Cl)cccc3Cl)c(NC(=O)NC(C)(C)C)nc2n1 | 20.2 µM (active) | – | –
NCCCCCCCCCCN | – | – | inactive
CCCCCC[C@@H](O)C/C=C\CCCCCCCC(=O)O | – | -9.15% | –
CCCCN(CC)c1nc(C)nc2c1c(C)cn2-c1c(C)cc(C)cc1C | inactive | – | –
CCC(CO)Nc1nc(NCc2ccccc2)c2ncn(C(C)C)c2n1 (centres undefined) | – | -11.8% | –
O=C(c1ccc(OCCCc2cnc[nH]2)cc1)C1CC1 | – | -24.3% | –
CN(CCCOc1ccc(Cc2ccccc2)cc1)CCC(=O)O | inactive | – | –
CCCSc1ccc2nc(NC(=O)OC)[nH]c2c1 | – | – | inactive
Nc1cc(-c2ccncc2)c[nH]c1=O | – | – | inactive
COc1cc2c3cc1Oc1cc(ccc1O)C[C@@H]1c4c(cc(OC)c(O)c4Oc4ccc(cc4)C[C@@H]3N(C)CC2)CC[N+]1(C)C | – | 4.55% | –
CC(C)CC(NP(=O)(O)O[C@@H]1O[C@@H](C)[C@H](O)[C@@H](O)[C@H]1O)C(=O)NC(Cc1c[nH]c2ccccc12)C(=O)O (some centres undefined) | – | 1.78% | –
